A short description of assay [1]: ATG_CRE_CIS: Attagene CIS-FACTORIAL HepG2 Assay for human cAMP Responsive Element (CRE) binding protein 3 (AID 2282926). Particulars: HepG2 CRE cis-reporter, Attagene multiplexed mRNA; actives raise or lower the signal. The gist of the method:
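Readout: fluorescently labelled reporter transcripts resolved by capillary electrophoresis after RT-PCR, taken 24 h post-dosing in transfected HepG2. Endogenous transcription factor activity drives each cis-element reporter; gain or loss of signal fitted relative to DMSO control.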

For assay [2], the target named is CCAAT/enhancer-binding protein beta (Homo sapiens) (UniProt P17676). Briefly: ATG_C_EBP_CIS: Attagene CIS-FACTORIAL HepG2 Assay for human CCAAT/Enhancer Binding Protein (C/EBP) beta (AID 2282927). To be noted: HepG2 Attagene cis-factorial transcription factor reporter; actives raise or lower the signal. The gist of the method: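 Endogenous transcription factor activity in human liver HepG2 cells is inferred from induction of a CEBPB-linked reporter mRNA. Exposure lasts 24 h; activity is fitted in both directions relative to DMSO.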

Assay [3] can be described thus: ATG_CMV_CIS: Attagene CIS-FACTORIAL HepG2 Assay for human CMV (Internal Marker) (AID 2282928).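 Further: endpoint acts as a background internal control marker rather than a target.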 Particulars: HepG2 CMV promoter reporter, transcription factor profiling; actives raise or lower the signal. In a few lines:
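Readout: fluorescent reporter cDNA fragments separated by capillary electrophoresis after RT-PCR and HpaI cut. Cells: HepG2 carrying transfected cis-promoter reporter constructs, dosed 24 h. Endpoint serves as background internal-marker control, fit bidirectionally versus DMSO.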

Assay [4] is described as follows: ATG_DR4_LXR_CIS: Attagene CIS-FACTORIAL HepG2 Assay for human Liver X Receptor (LXR), DR4 submotif (AID 2282929). Particulars: HepG2 Attagene DR4 cis-reporter, mRNA transcription; actives raise or lower the signal. The gist of the method:
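Measures endogenous transcription factor activity via a DR4-driven reporter transcript in human HepG2 cells. Compounds incubated 24 h; mRNA quantified by RT-PCR and capillary electrophoresis, analysed as gain or loss of signal versus DMSO.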

The target in assay [5] is Aryl hydrocarbon receptor (Homo sapiens) (UniProt P35869). Put plainly: ATG_Ahr_CIS: Attagene CIS-FACTORIAL HepG2 Assay for human Aryl Hydrocarbon Receptor (Ahr) (AID 2282930). Particulars: HepG2 AhR cis-factorial reporter transcription; actives raise or lower the signal. The gist of the method:
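Transient MRTU transfection of HepG2 → 24 h compound exposure → total RNA, oligo(dT) RT → PCR, 6-FAM extension, HpaI cut → CE fluorescence. DMSO = baseline; bidirectional curve fit.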

The nature of assay [6]: ATG_AP_1_CIS: Attagene CIS-FACTORIAL HepG2 Assay for human Activator Protein 1 (AP-1) (AID 2282931). To be noted: HepG2 Attagene cis-factorial AP-1 reporter mRNA; actives raise or lower the signal. In a few lines:
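Bidirectional concentration-response fitting against DMSO controls. Underlying signal: reporter mRNA from cis-promoter constructs in transiently transfected HepG2, measured after 24 h by RT-PCR and capillary electrophoresis.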

The nature of assay [7]: ATG_AP_2_CIS: Attagene CIS-FACTORIAL HepG2 Assay for human Activator Protein 2 (AP-2) (AID 2282932). Particulars: HepG2 AP-2 cis-reporter, Attagene transcription factor profiling; actives raise or lower the signal. The gist of the method:
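Endogenous transcription factor activity is reported through transfected multiplex reporter constructs in HepG2, after 24 h of compound exposure. Transcripts were quantified by RT-PCR and capillary electrophoresis of fluorescent fragments. Bidirectional fit against DMSO.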

The nature of assay [8]: ATG_BRE_CIS: Attagene CIS-FACTORIAL HepG2 Assay for human Bone Morphogenetic Protein (BMP) Response Element (BRE) (AID 2282933). Particulars: HepG2 BMP response element reporter, Attagene transcription factor profiling; actives raise or lower the signal. In a few lines:
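HepG2 cells transiently transfected with multiplexed cis-element reporter units were dosed with chemical for 24 h. Reporter mRNA was measured by RT-PCR with fluorescent labelling, HpaI digestion and capillary electrophoresis; bidirectional fitting relative to DMSO.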

The target in assay [9] is Retinoic acid receptor alpha (Homo sapiens) (UniProt P10276). Briefly: ATG_DR5_RAR_CIS: Attagene CIS-FACTORIAL HepG2 Assay for human Retinoic Acid Receptor Alpha (RARE), DR5 submotif (AID 2282934). Particulars: HepG2 Attagene cis-factorial RARE DR5 reporter, mRNA; actives raise or lower the signal. The gist of the method:
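Transient MRTU transfection of HepG2; 24 h compound treatment; TriZol RNA, oligo(dT) RT, PCR, FAM labelling, capillary electrophoresis. Bidirectional fit vs DMSO. Endogenous TF activity at DR5 RARE.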

In assay [10] the target is Transcription factor E2F1 (Homo sapiens) (UniProt Q01094). Briefly: ATG_E2F_CIS: Attagene CIS-FACTORIAL HepG2 Assay for human E2F Transcription Factor 1 (AID 2282935). Particulars: HepG2 Attagene cis-reporter, E2F reporter RNA transcripts; actives raise or lower the signal. In a few lines: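 Gain or loss of reporter transcript, fitted against DMSO, reflects E2F1-driven transcription. Transiently transfected HepG2 dosed 24 h before RNA isolation. Quantified by fluorescent RT-PCR products separated by capillary electrophoresis.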

Assay [11] can be described thus: ATG_E_Box_CIS: Attagene CIS-FACTORIAL HepG2 Assay for human Enhancer Box (E-box) (AID 2282936). Particulars: HepG2 E-box cis-reporter transcription, actives raise or lower the signal. The gist of the method: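 E-box-driven reporter transcripts measured in transiently transfected HepG2 after 24 h exposure: RNA reverse-transcribed, PCR-amplified, fluorescently labelled, digested and resolved by capillary electrophoresis. Gain or loss relative to DMSO.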

The nature of assay [12]: ATG_M_61_CIS: Attagene CIS-FACTORIAL HepG2 Assay for M61 Transcription Factor (Internal Marker) (AID 2282937). Particulars: HepG2 Attagene CIS-FACTORIAL M61 internal marker reporter; actives raise or lower the signal. In a few lines: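 Fluorescence from labelled cDNA fragments, separated by capillary electrophoresis, quantifies reporter induction. HepG2 cells bearing transiently transfected cis-promoter MRTUs were incubated with test chemical for 24 h; DMSO defined baseline for gain/loss fitting.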

Assay [13] in a line: ATG_EGR_CIS: Attagene CIS-FACTORIAL HepG2 Assay for human Early Growth Response 1 (EGR1) (AID 2282938). Particulars: HepG2 Attagene CIS-FACTORIAL EGR reporter mRNA; actives raise or lower the signal. The gist of the method: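 Cell-based multiplex transcription assay: HepG2 carrying transfected cis-element reporter units, 24 h chemical treatment. Fluorescence from capillary electrophoresis of RT-PCR products gives mRNA levels; fitting is bidirectional relative to DMSO.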

Assay [14] is described as follows: ATG_M_19_CIS: Attagene CIS-FACTORIAL HepG2 Assay for M19 Transcription Factor (Internal Marker) (AID 2282939). To be noted: HepG2 Attagene CIS-FACTORIAL M19 internal marker reporter; actives raise or lower the signal. In a few lines:
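HepG2 cells transiently transfected with cis-regulated multiple reporter transcription units were dosed for 24 h; reporter mRNA was quantified by RT-PCR, 6-FAM primer-extension labelling, HpaI digestion and capillary electrophoresis, with bidirectional fitting against DMSO baseline.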

A short description of assay [15]: ATG_Ets_CIS: Attagene CIS-FACTORIAL HepG2 Assay for human Erythroblast Transformation Specific (ETS) (AID 2282941). To be noted: HepG2 ETS cis-reporter transcription, actives raise or lower the signal. The gist of the method: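 RT-PCR/capillary electrophoresis fluorescence read-out of reporter mRNA; HepG2 transient multi-reporter transfection; 24 h compound exposure; gain or loss of signal fitted bidirectionally relative to DMSO.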

The target of assay [16] is Hepatocyte nuclear factor 3-beta (Homo sapiens) (UniProt Q9Y261). Briefly: ATG_FoxA2_CIS: Attagene CIS-FACTORIAL HepG2 Assay for human Forkhead box A2 (FOXA2) (AID 2282942). Particulars: HepG2 cis-reporter transcription factor activity, 24 h; actives raise or lower the signal. The gist of the method:
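In transiently transfected human HepG2 cells, promoter-driven reporter mRNA levels after 24 h chemical exposure are determined via RT-PCR with capillary electrophoresis. DMSO serves as baseline for bidirectional fitting.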

Assay [17] in a line: ATG_FoxO_CIS: Attagene CIS-FACTORIAL HepG2 Assay for human Forkhead box O (FoxO) (AID 2282943). Particulars: HepG2 Attagene cis-reporter, FoxO element, mRNA; actives raise or lower the signal. In a few lines:
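HepG2, transient MRTU transfection (cis element, endogenous TFs). Dose 24 h. TriZol RNA → oligo(dT) RT → PCR → 6-FAM primer extension → HpaI cut → CE. Gain/loss vs DMSO.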

The nature of assay [18]: ATG_GATA_CIS: Attagene CIS-FACTORIAL HepG2 Assay for human GATA Binding Protein (AID 2282944). Particulars: HepG2 GATA cis-element reporter, Attagene multiplex mRNA; actives raise or lower the signal. The gist of the method: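 HepG2 cells transiently transfected with multiplexed cis-element reporter units reflecting endogenous transcription factor activity; reporter mRNA measured after 24 h dosing by RT-PCR, 6-FAM labeling, HpaI digestion and capillary electrophoresis. Bidirectional fitting versus DMSO baseline.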

Assay [19] in a line: ATG_GLI_CIS: Attagene CIS-FACTORIAL HepG2 Assay for human Zinc Finger Protein GLI1 (AID 2282945). To be noted: HepG2, Attagene cis-factorial reporter mRNA, GLI element; actives raise or lower the signal. The gist of the method: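 Bidirectional curve fits relative to DMSO, using reporter mRNA levels from RT-PCR plus capillary electrophoresis. Cells were HepG2 transiently carrying cis-regulated reporter constructs, harvested 24 h after dosing.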

Assay [20] deals with Bile acid receptor (Homo sapiens) (UniProt Q96RI1). Put plainly: ATG_IR1_CIS: Attagene CIS-FACTORIAL HepG2 Assay for human Nuclear Receptor Subfamily 1 Group H Member 4 (NR1H4), IR1 submotif (AID 2282946). Particulars: IR1 reporter transcription, actives raise or lower the signal. The gist of the method: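 HepG2 cells transiently transfected with multiplexed cis-element reporter units read endogenous transcription factor activity. After 24 h compound exposure, reporter mRNA was quantified by RT-PCR, fluorescent labelling, HpaI digestion and capillary electrophoresis; bidirectional fitting versus DMSO baseline.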

SMILES strings stand for the structures. Calls of active or inactive are those of the source. How the source made its calls: active means hit-call score of the fitted dose curve at least 0.9, where 1 is the maximum; inactive means score below 0.9.

A word on the AC50: it is the concentration at which the activity in the assay is half-maximal.

Chain of Retinoic acid receptor alpha (Homo sapiens) (P10276 whole entry, looked up): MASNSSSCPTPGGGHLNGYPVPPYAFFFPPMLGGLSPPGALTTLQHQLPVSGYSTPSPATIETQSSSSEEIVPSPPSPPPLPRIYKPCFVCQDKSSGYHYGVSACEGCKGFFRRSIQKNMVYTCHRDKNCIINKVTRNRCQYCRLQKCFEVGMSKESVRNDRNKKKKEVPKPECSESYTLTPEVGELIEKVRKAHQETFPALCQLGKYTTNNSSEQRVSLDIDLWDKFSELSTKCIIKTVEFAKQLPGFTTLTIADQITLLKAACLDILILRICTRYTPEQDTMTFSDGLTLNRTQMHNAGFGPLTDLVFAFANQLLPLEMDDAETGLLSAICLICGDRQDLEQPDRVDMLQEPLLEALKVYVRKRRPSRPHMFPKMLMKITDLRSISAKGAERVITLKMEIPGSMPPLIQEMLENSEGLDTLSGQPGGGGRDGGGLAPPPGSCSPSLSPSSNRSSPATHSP
Chain of CCAAT/enhancer-binding protein beta (Homo sapiens) (P17676 whole entry, looked up): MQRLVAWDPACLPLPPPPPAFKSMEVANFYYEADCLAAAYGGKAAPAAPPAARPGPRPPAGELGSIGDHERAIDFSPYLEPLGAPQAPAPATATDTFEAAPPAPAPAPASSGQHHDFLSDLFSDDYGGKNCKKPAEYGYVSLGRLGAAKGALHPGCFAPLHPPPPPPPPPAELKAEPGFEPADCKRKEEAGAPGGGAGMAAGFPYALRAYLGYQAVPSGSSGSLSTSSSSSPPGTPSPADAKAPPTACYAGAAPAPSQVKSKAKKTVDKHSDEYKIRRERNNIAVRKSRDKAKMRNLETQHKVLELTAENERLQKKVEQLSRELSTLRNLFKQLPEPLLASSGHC
Chain of Aryl hydrocarbon receptor (Homo sapiens) (P35869 whole entry, looked up): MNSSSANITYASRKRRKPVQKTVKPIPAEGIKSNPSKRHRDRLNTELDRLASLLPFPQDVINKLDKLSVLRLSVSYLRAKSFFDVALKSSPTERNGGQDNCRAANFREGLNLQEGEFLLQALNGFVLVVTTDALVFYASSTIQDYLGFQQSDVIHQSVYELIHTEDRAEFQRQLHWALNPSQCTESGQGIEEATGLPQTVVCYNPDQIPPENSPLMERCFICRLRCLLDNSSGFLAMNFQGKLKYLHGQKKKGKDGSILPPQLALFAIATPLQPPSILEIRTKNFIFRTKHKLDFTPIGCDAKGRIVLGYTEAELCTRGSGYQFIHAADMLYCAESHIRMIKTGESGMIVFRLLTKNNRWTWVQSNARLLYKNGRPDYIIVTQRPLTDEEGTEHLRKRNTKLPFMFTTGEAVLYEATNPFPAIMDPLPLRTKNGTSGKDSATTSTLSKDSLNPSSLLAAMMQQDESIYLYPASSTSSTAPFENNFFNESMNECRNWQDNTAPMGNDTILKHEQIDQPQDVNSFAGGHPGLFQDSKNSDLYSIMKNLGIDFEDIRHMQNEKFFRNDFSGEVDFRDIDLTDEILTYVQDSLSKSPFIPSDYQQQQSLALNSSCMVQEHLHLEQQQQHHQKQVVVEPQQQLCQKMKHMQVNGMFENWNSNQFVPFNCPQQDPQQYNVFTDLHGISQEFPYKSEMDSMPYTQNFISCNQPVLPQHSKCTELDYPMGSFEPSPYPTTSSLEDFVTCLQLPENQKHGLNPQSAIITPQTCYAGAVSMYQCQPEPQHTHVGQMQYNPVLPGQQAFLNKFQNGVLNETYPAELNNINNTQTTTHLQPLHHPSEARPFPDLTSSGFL
Chain of Transcription factor E2F1 (Homo sapiens) (Q01094 whole entry, looked up): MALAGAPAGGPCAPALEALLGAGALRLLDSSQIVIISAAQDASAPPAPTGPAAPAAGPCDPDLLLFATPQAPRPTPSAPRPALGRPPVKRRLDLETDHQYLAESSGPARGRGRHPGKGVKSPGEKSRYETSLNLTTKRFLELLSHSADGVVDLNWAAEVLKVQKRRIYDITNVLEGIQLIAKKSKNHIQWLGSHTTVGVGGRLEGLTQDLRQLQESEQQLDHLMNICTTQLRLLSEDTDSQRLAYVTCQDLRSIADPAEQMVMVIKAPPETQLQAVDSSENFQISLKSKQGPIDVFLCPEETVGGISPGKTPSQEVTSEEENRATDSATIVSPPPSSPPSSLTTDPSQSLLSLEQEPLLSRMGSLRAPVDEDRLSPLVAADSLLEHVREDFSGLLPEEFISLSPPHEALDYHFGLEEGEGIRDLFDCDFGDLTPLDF
Chain of Hepatocyte nuclear factor 3-beta (Homo sapiens) (Q9Y261 whole entry, looked up): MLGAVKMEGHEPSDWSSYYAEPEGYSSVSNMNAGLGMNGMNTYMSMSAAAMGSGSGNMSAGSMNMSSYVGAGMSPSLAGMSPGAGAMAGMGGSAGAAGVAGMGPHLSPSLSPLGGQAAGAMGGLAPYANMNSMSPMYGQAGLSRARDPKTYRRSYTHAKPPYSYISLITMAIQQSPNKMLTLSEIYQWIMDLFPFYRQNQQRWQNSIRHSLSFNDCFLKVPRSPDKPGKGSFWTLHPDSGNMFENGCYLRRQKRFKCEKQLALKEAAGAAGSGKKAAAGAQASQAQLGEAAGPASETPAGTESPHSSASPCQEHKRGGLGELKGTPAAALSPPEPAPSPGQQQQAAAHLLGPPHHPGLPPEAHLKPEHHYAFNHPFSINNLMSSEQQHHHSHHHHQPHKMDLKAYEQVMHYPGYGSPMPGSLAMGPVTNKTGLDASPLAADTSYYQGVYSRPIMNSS
Chain of Bile acid receptor (Homo sapiens) (Q96RI1 whole entry, looked up): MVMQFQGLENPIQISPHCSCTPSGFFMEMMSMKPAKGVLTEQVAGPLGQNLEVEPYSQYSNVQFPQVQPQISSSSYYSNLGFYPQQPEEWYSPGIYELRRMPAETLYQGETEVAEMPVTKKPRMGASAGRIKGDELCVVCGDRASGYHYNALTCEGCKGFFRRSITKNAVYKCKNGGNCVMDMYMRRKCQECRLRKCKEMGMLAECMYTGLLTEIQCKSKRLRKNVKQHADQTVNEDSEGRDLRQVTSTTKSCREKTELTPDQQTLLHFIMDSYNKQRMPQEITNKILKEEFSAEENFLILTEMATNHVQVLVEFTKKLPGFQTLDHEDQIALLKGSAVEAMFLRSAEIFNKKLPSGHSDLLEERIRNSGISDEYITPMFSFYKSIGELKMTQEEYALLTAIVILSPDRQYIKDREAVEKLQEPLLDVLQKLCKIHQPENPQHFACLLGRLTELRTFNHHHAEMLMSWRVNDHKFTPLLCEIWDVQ

As for `C[C@@H]1CCN(C(=O)[C@H](CCCN=C(N)N)NS(=O)(=O)c2cccc3c2NC[C@H](C)C3)[C@@H](C(=O)O)C1`, the outcome in assay [1], in assay [2], in [3], in [4], in assay [5] and in assay [6] was inactive. Moreover, the outcome in assay [7], in assay [8], in [9], in [10], in assay [11] and in assay [12] was inactive. The outcome in assay [13], in [14], in assay [15], in [16], in assay [17] and in [18] was inactive. Further, in assay [19], the molecule was called inactive.

As for `CN(C)C(=S)SC(=S)N(C)C`, the call in assay [1], in assay [2], in assay [3], in assay [4], in assay [5] and in assay [6] was inactive. The outcome in [7], in [8], in assay [9], in assay [10], in [11] and in [12] was inactive. The molecule was called inactive in assay [13], in [14], in [15], in [16], in [17] and in [18]. Also, the molecule was called inactive in [19] and in assay [20].

With `OCCOCCN1CCN(C2=Nc3ccccc3Sc3ccccc32)CC1`, the outcome in [1], in [2], in assay [4], in [6], in [7] and in assay [8] was inactive. Also, the molecule was classed as inactive in assay [9], in assay [10], in [11], in assay [12], in assay [13] and in assay [14]. Also, the outcome in [15], in [16], in [17], in [18], in assay [19] and in [20] was inactive. Further, the AC50 was 135 µM (active) in assay [3] and 113 µM (active) in [5].

(Values after PubChem BioAssay (EPA / NIEHS).)
